This passage reports INHIBITION results from ChEMBL document CHEMBL4513216, “Probing the Open Global Health Chemical Diversity Library for Multistage-Active Starting Points for Next-Generation Antimalarials” (ACS Infect Dis, 2020).

Structures are written as SMILES. Screen size: about 68,000 compounds; about 2,700 (4%) showed an effect of 50% or more. The sample holds strong results, similar compounds and a random draw of the others, so the mix is not that of the screen.

The test system of the test is Plasmodium berghei. As to the kind of experiment: Screen against P. berghei liver stage (PbLuc), transformed with Luciferase, at 2uM. The following applies: tested at 2 uM. In kind it is functional, HepG2.
Take `CC(C)Nc1cc(-c2c[nH]nc2C2CCN(C(=O)C3CCC3)C2)ccn1` (stereo not drawn): the INHIBITION is given as 16.43%. In the case of `COCCN1C[C@H]2CN(C(=O)NCc3ccccc3)CCN2C1=O`, the INHIBITION is listed as 14.21%. For `CCOCc1cnc2n1CCN(C(=O)C1=CCCC1)C2C` (stereo not drawn), the INHIBITION came to 21.92%.

For the molecule `CC(C)NCC1(COc2ccccc2)C[C@@H](O)[C@@H](O)C1` (stereo partly drawn), the INHIBITION worked out at 71.58%. Consider `Nc1ncc(C(=O)N2CCCC(N)CC2)c(-c2ccccc2)n1` (stereo not drawn), for which the INHIBITION was 50.91%.

For the molecule `Cn1cc(CN2CCCC(CCc3ccc(F)cc3F)C2)cn1` (stereo not drawn), the INHIBITION is given as 69.71%. Then `O=C(O)c1cnc2c(cnn2C2CCCC2)c1`, with -9.71%.

Turning to `CC1COCCN1Cc1nc(Cc2ccccc2)no1` (stereo not drawn), the INHIBITION turned out to be -23.37%. For the molecule `CC(C)c1cc(NC(=O)CN2CCCC2Cn2cncn2)on1` (stereo not drawn), the INHIBITION is listed as -98.79%. For the molecule `CN1CCC2(CC1)CN(C(=O)c1cccc3cccnc13)CCN2C`, the INHIBITION is 9.11%.

In the case of `CCc1nc(-c2noc3ccc(C(=O)NCCN(C)C)cc23)co1`, the INHIBITION is -18.52%. As for `CC[S+](CC)[c-]1c(=O)[nH]c(=O)n(CCc2ccc(F)cc2)c1=O`, the figure is 9.31%; as for `Nc1nccc(C2CCN(CCO)C2)n1` (stereo not drawn), 19.86%; as for `CC(C)Cc1nc(CS(=O)(=O)c2ccccc2)no1`, -5.66%. As for `O=C(c1ccsc1)N1C[C@H]2CN(Cc3cccnc3)C(=O)[C@H]2C1`, the figure is 18.91%; as for `CCc1nccn1C1CCCN(C(=O)Cc2ccc(OC)c(F)c2)C1` (stereo not drawn), 29.71%. As for `c1ccc2oc(CN3CCCC3c3noc(C4CC4)n3)nc2c1` (stereo not drawn), the figure is 63.68%; as for `COc1ccc(Cl)cc1-n1cnc(CCNC(C)=O)c1`, 26.74%; as for `CS(=O)(=O)N1CCC2(CCN(C(=O)c3cccs3)CC2)CC1`, 11.79%.

In the case of `CCCOCC(=O)N1CCc2c(cccc2S(=O)(=O)N2CCOCC2)C1`, the INHIBITION was determined as 53.05%. Then `Cc1ccc(C(=O)NC2CCCN(S(C)(=O)=O)C2)c(=O)[nH]1` (stereo not drawn), with -34.79%; and `CCOCC(=O)N1Cc2nccn2CC(CN(C)C)C1` (stereo not drawn), with -8.84%. As for `CCc1nc2c(NCC3COc4cc(OC)ccc4C3)ncnc2o1` (stereo not drawn), the figure is 23.17%; as for `O=C(COCCOc1ccccc1)NC1CCN(c2ccccn2)CC1`, 21.79%. Then `Cc1cc(CN(C)C(C(=O)O)c2cccc(C(F)(F)F)c2)on1` (stereo not drawn), with -53%. In the case of `Cc1cnn(CC2CCCN2C(=O)c2ccc3[nH]nnc3c2)c1` (stereo not drawn), the INHIBITION amounted to 53.72%.

For the molecule `COc1ccc(C)cc1-n1cnnc1C1CC(=O)N(C)C1` (stereo not drawn), the INHIBITION is 43.57%. As for `COCCN1C[C@H]2CN(C(=O)NC(C)C)CCN2C1=O`, the figure is 58.6%; as for `CC(C)S(=O)(=O)NCC(Cc1cccc(F)c1)N1CCNC1=O` (stereo not drawn), 53.44%; as for `c1ccc(CO[C@@H]2CC[C@H]3[C@H]2OCCN3Cc2ccsc2)nc1`, 22.62%. As for `CN(C)CCn1c2c(ccc1=O)CCN(Cc1cnn(C)c1)CC2`, the figure is 19.16%; as for `CCCc1n[nH]c(C2CN(C(=O)CCn3cc(C)cn3)CCO2)n1` (stereo not drawn), 14.21%. Then `COc1cc(CNC(=O)Nc2nnc(C3CC3)s2)ccc1O`, with 53.61%; and `COCCn1cncc1-c1nc2c([nH]1)CC(C)(C)CNC2=O`, with 8.54%. Regarding `CCn1cnnc1CNC(=O)N(C)Cc1cccc(OC(F)F)c1`, the INHIBITION is reported as 64.16%. As for `CN(C)[C@@H]1CN(C(=O)Cc2ccsc2)[C@@H]2CCCO[C@H]12`, the figure is 16.63%; as for `Cc1ccc2cc(CN(C)Cc3nccs3)c(=O)[nH]c2c1`, -0.38%; as for `O=C(c1nc(COc2ccc3c(c2)OCO3)no1)N1CCCC1`, 2.41%. For the molecule `CC(C)N1CC[C@H](c2nc3ccc(C(F)(F)F)cc3[nH]2)C1`, the INHIBITION is reported as 4%. As for `CC(C)C(C(=O)N1CCC(Nc2cccnn2)CC1)n1cncn1` (stereo not drawn), the figure is -12.48%; as for `CC(C)COCc1cncc2c1CCN(Cc1cnn(C)c1)C2`, -40.42%; as for `CCn1nc(C)c2nc(C)nc(NCCc3ccc(C)cc3)c21`, 9.79%. Then `Cc1ccc(CN(C(=O)NC2CCS(=O)(=O)C2)C2CC2)o1` (stereo not drawn), with 1.88%. As for `Cc1ccc(NC(=O)CS(=O)(=O)NC2CCC(C)CC2)nc1` (stereo not drawn), the figure is 59.03%; as for `CCC(CN1CCOCC1)n1cncc1-c1ccc2c(c1)CCN2CC` (stereo not drawn), 8.33%; as for `O=C(c1ccc(Cl)s1)N1CCCn2nc(CN3CC[C@H](F)C3)cc2C1`, -13.81%.

In the case of `Cc1nc(C2CCCN(C(=O)c3ccc(Cl)cn3)C2)no1` (stereo not drawn), the INHIBITION was -29.54%. Then `Cc1cccc(CN(Cc2ccc(C)o2)C2CC(C)(C)NC(C)(C)C2)n1`, with 29.73%; and `O=C(c1nc(Cc2c[nH]c3ccccc23)no1)N1CCCCC1`, with -7.02%.

Turning to `CCS(=O)(=O)N1CCC2(CC1)CN(CC1CCOC1)c1ccccc12` (stereo not drawn), the INHIBITION is 17.89%. Take `COCCC1(C(=O)O)CCCN(C(=O)c2cc(C)oc2C)C1` (stereo not drawn): the INHIBITION amounted to -11.55%.

As to `N#Cc1cccc(N2CCCC3(CN(C(=O)NC4CC4)CCO3)C2)c1` (stereo not drawn), the INHIBITION is reported as 6.36%. As for `CC(NC(=O)NCCCN(C)C)c1ccc2c(c1)CCC(=O)N2` (stereo not drawn), the figure is 2.08%; as for `CN(C)c1ccc(CNCc2cnc(N3CCOCC3)nc2)cn1`, -160.54%; as for `COCCN1CCOCC12CCN(C(=O)c1cccnc1)CC2`, 0.91%. Then `CSCCCn1ccnc1-c1cccc(C#N)c1`, with 55.93%; and `CN(C)c1nccc(C2CN(c3ccccc3)CCO2)n1` (stereo not drawn), with -39.97%; and `O=C(Cc1ccccc1F)N1CCN(C(=O)c2ccoc2)CC1`, with -24.79%.
